The list is not random: actives were taken first. Their share in the collection is about 10%.
SARS PLP yeast: SARS-CoV PLP inhibition in yeast. S. cerevisiae expressing SARS-CoV PLpro, growth rescue. Potency, µM (titrated, usually from 32.9 µM), for inactives: at the top dose activity, positive = growth rescue, usual class: activators. 330,000 compounds, 0.19% hits. AID 485353; calls by dose curve; also: 0% is about no effect; nearly all actives have a fitted effect of over 55% in size
NS1 inh: influenza NS1 inhibition; 270,000 compounds, 0.4% hits; Potency, µM (series often up to 46.1 µM), for inactives: top-dose activity, positive = more growth; calls by dose curve; also: actives are rising curves; nearly all actives have a fitted effect of over 50% in size
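A cell-based growth assay was used: compounds that relieve NS1-induced slow growth of budding yeast raise OD600. Assay medium was yeast nitrogen base with ammonium sulphate and -URA supplement, pH 6.0, with 2% galactose.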
Pf growth 48h: P. falciparum growth inhibition at 48 hours (one generation) | P. falciparum luciferase growth in erythrocytes, 48 h | Potency, µM (highest dose often 28.7 µM), for inactives: at the top dose activity change, negative = inhibition, actives largely listed as inhibitors | 310,000 compounds, 5.9% hits; also: % is scaled to controls: 0 for no effect and ±100 for the full control effect
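Erythrocytes infected with P. falciparum carrying an integrated firefly luciferase reporter (2% hematocrit, 0.1% parasitemia final) were exposed to compounds in RPMI 1640 with 0.5% Albumax at 37 C, 5% CO2. Growth inhibition was scored as reduced luminescence.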
Pf growth 96h: inhibits malaria parasite growth, 96 h; Potency, µM (series often up to 28.7 µM), for inactives: at the top dose activity change, negative = inhibition, hits mostly inhibitors; P. falciparum luciferase reporter growth, 96 h; AID 504834; 320,000 compounds, 6.9% hits; also: % is scaled to controls: 0 for no effect and ±100 for the full control effect
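Infected RBCs, 2% Hct / 0.05% parasitemia final; luciferase-reporter P. falciparum; cpd 96 h, 37 C, 5% CO2; luciferase detection reagent; luminescence.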
Active calls of the source: *; [ ] = dose if it differs, or a comment. Unless noted, calls follow the shape of the dose curve; as a rule, active = well fitted inhibition curve with a large enough effect; inconclusive = small, poorly fitted or top-dose-only effect, or another doubt; inactive = no such curve, though single readings can be large or run the other way. Potency is read from the fitted curve at half-maximal effect.

Screening O=C(NC12CC3CC(CC(C3)C1)C2)c1ccc(Br)o1 returned SARS PLP yeast 2%, NS1 inh -10%, Pf growth 48h inconclusive and Pf growth 96h inconclusive.
`O=C(NCC1CCCO1)c1ccc(Oc2ccc([N+](=O)[O-])cc2)cc1` (stereo not drawn) gave SARS PLP yeast -1%, NS1 inh -8%, Pf growth 48h 4% and Pf growth 96h 1.5µM*.
`Cc1ccc(C)c(NC(=O)CN(C)C(=O)c2cccc(S(=O)(=O)N(C)C)c2)c1` gave SARS PLP yeast 0%, Pf growth 48h inconclusive and Pf growth 96h -29%.
`Cc1cccc(-c2nnc(SCC(=O)N3c4ccccc4CCc4ccccc43)n2C)c1` gave SARS PLP yeast -3%, NS1 inh -4%, Pf growth 48h inconclusive and Pf growth 96h 5%.
Screening COc1cccc(-n2c(C)cc(/C=C3\C(=N)N4N=C(CC(=O)N5CCOCC5)SC4=NC3=O)c2C)c1 returned SARS PLP yeast 2%, NS1 inh 2%, Pf growth 48h 13% and Pf growth 96h -16%.
Cc1cc(NC(=O)c2ccccc2F)n(-c2nc3ccccc3[nH]2)n1 was read as SARS PLP yeast 2%, NS1 inh -3%, Pf growth 48h -79% and Pf growth 96h 23%[5.75 µM].
For CCN1CCN(C(C(=O)NC2CCCC2)c2ccc(Cl)cc2)CC1 (stereo not drawn) the results were SARS PLP yeast -3%, NS1 inh 0% and Pf growth 96h 12µM*.
COc1cc2cc(C(=O)N3CCOCC3)cc(-c3ccc(C)cc3)c2cc1OC was read as SARS PLP yeast -1%, NS1 inh 2%, Pf growth 48h inconclusive and Pf growth 96h 8.3µM*.
Screening N=c1c(C(=O)NCC2CCCO2)cc2c(=O)n3ccccc3nc2n1Cc1ccco1 (stereo not drawn) returned SARS PLP yeast 1%, NS1 inh 1%, Pf growth 48h 2% and Pf growth 96h 2%.
CC1CC(C)CN(C(=O)CCNC(=O)c2ccccc2Cl)C1 (stereo not drawn) was read as SARS PLP yeast -3%, NS1 inh -23%, Pf growth 48h 0.93µM* and Pf growth 96h 0.47µM*.
Screening N=C(N)SCCON1C(=O)c2ccccc2C1=O returned NS1 inh 8%.
Screening Cn1c2ccccc2c2c(C(=O)N3CCC4(CC3)OCCO4)cn(C3CCCC3)c(=O)c21 returned SARS PLP yeast 3%, NS1 inh 4% and Pf growth 96h 0%.
`Cn1c(=NC(=O)CS(=O)(=O)c2ccccc2)sc2cc([N+](=O)[O-])ccc21` gave SARS PLP yeast -4%, Pf growth 48h 12µM* and Pf growth 96h inconclusive.
For Cc1cc(/C=N\NC(=O)COc2cccc3cccnc23)c(C)n1-c1ccc(Br)cc1 the results were SARS PLP yeast -14%, NS1 inh 15%, Pf growth 48h 5.9µM* and Pf growth 96h 2.3µM*.
`Cc1ccnc(NS(=O)(=O)c2ccc(C(C)(C)C)cc2)c1` gave SARS PLP yeast 0%, NS1 inh 1%, Pf growth 48h -3% and Pf growth 96h 38%.
COc1ccc(C)cc1S(=O)(=O)NC1CC1 was read as SARS PLP yeast 2%, NS1 inh 12%, Pf growth 48h -1% and Pf growth 96h 10%.
For c1nc(N2CCCCC2)c2[nH]cnc2n1 the results were SARS PLP yeast 7%, NS1 inh 4%, Pf growth 48h -8% and Pf growth 96h 13µM*.
For O=c1/c(=C\c2cccc(O)c2)sc2nc(-c3ccccc3)c(-c3ccccc3)n12 the results were SARS PLP yeast -2%, NS1 inh -6%, Pf growth 48h -4% and Pf growth 96h 47%.
For CCOC(=O)c1ccc(NS(=O)(=O)c2c(C)nc3sccn3c2=O)cc1 the results were SARS PLP yeast 1%, NS1 inh 1%, Pf growth 48h 31% and Pf growth 96h 10µM*.
Screening Nc1nnnn1/N=C/c1cccc(Oc2ccccc2)c1 returned SARS PLP yeast -3%, NS1 inh -11%, Pf growth 48h 42% and Pf growth 96h 7.4µM*.
CCC(C)(C)n1nnnc1C(c1ccc2ncccc2c1)N1CCN2CCCC2C1 (stereo not drawn) was read as SARS PLP yeast -2%, NS1 inh -76%, Pf growth 48h 10µM* and Pf growth 96h 142%.
For Cc1ccc(S(=O)(=O)Nc2ccccc2C(=O)Nc2nc(-c3ccc(F)cc3)cs2)cc1 the results were SARS PLP yeast -92%, NS1 inh -60%, Pf growth 48h 13µM* and Pf growth 96h inconclusive.
CCOC(=O)c1[nH]c(CN2CCN(c3ccc(OC)cc3)CC2)c(C(=O)OCC)c1C was read as SARS PLP yeast -3%, NS1 inh -2%, Pf growth 48h 9.3µM* and Pf growth 96h 6.6µM*.
`CCOc1ccc(N2CC(C(=O)Nc3ccccc3C(=O)NC3CC3)CC2=O)cc1` (stereo not drawn) gave SARS PLP yeast -1%, NS1 inh -3%, Pf growth 48h 4% and Pf growth 96h 34%.
`O=C(COc1ccc(Br)cc1CNC1CCCC1)Nc1ccccc1` gave SARS PLP yeast 0%, NS1 inh 0%, Pf growth 48h 13µM* and Pf growth 96h -20%.
Screening COc1ccc(C(=O)C(Cc2ccccc2)N(C)C)cc1 (stereo not drawn) returned SARS PLP yeast 2%, NS1 inh 0%, Pf growth 48h inconclusive and Pf growth 96h 1.3µM*.
COc1ccc2[nH]c3c(NCCN(C(C)C)C(C)C)ncnc3c2c1 was read as SARS PLP yeast -3%, NS1 inh -32%, Pf growth 48h 2.6µM* and Pf growth 96h 0.47µM*.
Screening CCN(Cc1cc(Cl)cc(C)c1O)Cc1c(O)ccc2ccccc12 returned NS1 inh -5%.
For CCCN1C(=O)/C(=C/c2ccc3c(c2)OCO3)NC1=S the results were SARS PLP yeast 6%, Pf growth 48h 3% and Pf growth 96h 9.3µM*.
`O=C(NCc1n[nH]c(=S)n1-c1ccc(Br)cc1)c1ccc(S(=O)(=O)N2CCCCC2)cc1` gave SARS PLP yeast 10%, NS1 inh 26%, Pf growth 48h 4% and Pf growth 96h 29%.
Screening COc1ccc(C(C(=O)NC2CCCCC2)N(C(=O)CCCC(=O)Nc2ccccn2)c2ccc3c(c2)OCCO3)cc1 (stereo not drawn) returned SARS PLP yeast 1%, NS1 inh inconclusive, Pf growth 48h inconclusive and Pf growth 96h 9.3µM*.
Screening Oc1c(/C=N/Nc2cccc3cccnc23)ccc2ccccc12 returned SARS PLP yeast 5%, NS1 inh 21%, Pf growth 48h 5.9µM* and Pf growth 96h 9%.

Assay outcomes (PubChem)
